Screens (PubChem)
The list is not random: actives were taken first. Their share in the collection is about 7.5%.
FLuc modulator – qHTS profiling assay for firefly luciferase inhibitor/activator using purifed enzyme and Km concentrations of substrates (counterscreen for miR-21 project) | purified FLuc, Km substrates, luminescence inhibition | 360,000 compounds, 6.9% hits | Potency, µM (series often up to 57.5 µM), for inactives: top-dose activity change, negative = inhibition, hits mostly inhibitors;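 note: plate controls were vehicle for no effect and reference inhibitor for full effect; nearly all actives have a fitted effect of over 55% in size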
Target sequence (P08659 whole entry, looked up): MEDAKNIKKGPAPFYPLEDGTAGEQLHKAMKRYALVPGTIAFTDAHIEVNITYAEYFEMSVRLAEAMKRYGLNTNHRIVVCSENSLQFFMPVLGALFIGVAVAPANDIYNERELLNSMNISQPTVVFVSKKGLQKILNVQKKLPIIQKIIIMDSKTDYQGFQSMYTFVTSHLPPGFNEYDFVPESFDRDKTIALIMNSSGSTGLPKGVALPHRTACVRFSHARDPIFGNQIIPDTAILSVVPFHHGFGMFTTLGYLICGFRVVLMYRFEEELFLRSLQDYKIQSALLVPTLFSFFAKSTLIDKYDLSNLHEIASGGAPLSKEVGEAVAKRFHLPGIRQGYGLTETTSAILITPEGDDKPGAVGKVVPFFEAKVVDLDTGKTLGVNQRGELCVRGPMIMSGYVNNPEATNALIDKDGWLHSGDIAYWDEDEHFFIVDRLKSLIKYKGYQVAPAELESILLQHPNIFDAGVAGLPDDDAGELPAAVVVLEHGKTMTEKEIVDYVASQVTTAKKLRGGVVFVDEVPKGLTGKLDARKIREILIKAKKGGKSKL
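Purified P. pyralis luciferase, 10 nM final, with Km-level 10 uM D-luciferin and 10 uM ATP in 50 mM Tris acetate pH 7.5, 10 mM Mg acetate, 0.01% Tween-20, 0.05% BSA; 6-point qHTS titration about 60 µM downward; luminescence read.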
SMN2 splice up – qHTS Assay for Enhancers of SMN2 Splice Variant Expression; Potency, µM (highest dose often 46.1 µM), for the others: at the highest dose activity change, positive = activation, most hits filed as activators; HEK293 SMN2-luciferase splicing reporter, luminescence, 30-36 h; 210,000 compounds, 2.8% hits; note: % of control where 0% means no effect; nearly all actives have a fitted effect of over 55% in size
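qHTS luciferase splicing reporter: luminescence rises when SMN2 exon 7 is included in transfected HEK293 cells. Compound exposure lasted 30-36 h at 37C, with 4.5 mM final sodium butyrate as control, followed by a ONE-Glo read.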
ELG1 genotoxic – qHTS screen for small molecules that induce genotoxicity in human embryonic kidney (HEK293T) cells expressing luciferase-tagged ELG1; HEK293T ELG1-luciferase reporter, luminescence, 16 h; Potency, µM (titrated, usually from 46 µM), inactives show top-dose activity change, positive = activation, usual class: activators; 330,000 compounds, 1.3% hits; AID 504466, 2011; note: % of control where 0% means no effect; nearly all actives have a fitted effect of over 60% in size
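HEK293T cells expressing luciferase-tagged ELG1 were treated with compound or DMSO for 16 hr at 37°C. Luciferase activity was then read after 30 min with ONE-Glo at room temperature; rising signal flags genetic stress.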
NPC1 promoter act – qHTS Assay for NPC1 Promoter Activators; Huh7 NPC1 promoter luciferase reporter, 24 h; Potency, µM (titrated, usually from 9.22 µM), for the others: top-dose activation, most hits filed as activators; 320,000 compounds, 2.4% hits; note: % of control where 0% means no effect; nearly all actives have a fitted effect of over 60% in size
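Huh7 cells stably carrying NPC1 promoter–luciferase, plated in Opti-MEM with 10% FBS for 2 h, were exposed to compound in DMSO for 24 h at 37 °C; luciferase reagent was added for 10 min and luminescence read.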
Rab9 prom act – qHTS Assay for Rab9 Promoter Activators; Huh7 Rab9 promoter-luciferase reporter, luminescence, 24 h; Potency, µM (series often up to 9.22 µM), without a hit: top-dose activation, negative = inhibition, actives largely listed as activators; 320,000 compounds, 2.8% hits; note: % of control where 0% means no effect; nearly all actives have a fitted effect of over 60% in size
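Huh7 cells stably carrying a Rab9 promoter-luciferase reporter, 1500 cells per well in OP-MEM I with 10% FBS, treated with compound 24 hours at 37C. Luciferase activity read by luminescence after 10 minutes with Amplite reagent.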
Luc counter – Counterscreen for Luciferase (Kinase-Glo TM) Inhibition. Kinase-Glo luciferase, ATP luminescence, 8 min. AID 1379, 2008. 200,000 compounds, 0.28% hits. Potency, µM (doses to about 38.3 µM), without a hit: at the highest dose activity change, negative = inhibition, hits mostly inhibitors; note: % is set by controls: 0 for no effect and ±100 for the full control effect; nearly all actives have a fitted effect of over 60% in size
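Light output from Kinase-Glo luciferase with luciferin and 10 uM ATP in 50 mM imidazole pH 7.2, KCl, MgCl2, Tween 20, BSA; compound pin-delivered, 8-min ambient incubation, then luminescence read.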
Numbers without * were called inactive; ? = inconclusive; . = no result shown; [ ] = remark or other dose. Calls come from the whole dose curve; as a rule, active = well fitted curve in the direction sought with a large enough effect; inconclusive = small, poorly fitted or top-dose-only effect, or another doubt; inactive = no such curve, though single readings can be large; an effect the other way counts as inactive or inconclusive. Potency is the fitted concentration of half-maximal effect.

SMILES | FLuc modulator | SMN2 splice up | ELG1 genotoxic | NPC1 promoter act | Rab9 prom act | Luc counter
Cc1cc(NC(=O)c2c(Cl)cccc2Cl)no1 | -14.5% | 1.6% | 0.8% | -1.9% | 2.5% | 0.2%
CN1CCN(C(CNC(=O)c2c(F)cccc2F)c2ccc3c(c2)OCO3)CC1 (stereo not drawn) | -2.2% | . | . | . | . | .
COc1ccc(OC)c(NC(=O)Nc2cccc(OCc3cc(=O)n4cc(C)ccc4n3)c2)c1 | 1.2µM* | . | . | . | . | .
CCCCCCC[C@@H](C/C=C/CCC(=O)N(C)C/C(=C/Cl)C/C(=C\C(=O)N1CC(OC)=CC1=O)OC)OC | . | . | 2.06µM* | . | . | .
COc1ccc(-c2nc3c4ccccc4[nH]c(=O)n3n2)cc1 | 8.49µM* | 5.6% | . | . | . | 9.2%
CCOC(=O)COc1ccc(Br)cc1/C=C1\SC(N)=NC1=O | 0.3% | . | 2.6% | 0.4% | 7.0% | .
Cn1c(N/N=C/c2ccccc2)nc2sc3c(c2c1=O)CCC3 | 15.1µM* | -26.5% | 1.3% | 0.7% | -2.2% | -6.0%
Cc1oc2ncnc(N3CCOCC3)c2c1C(=O)NCc1ccccc1 | -1.2% | . | . | . | . | .
C=CCNC(=O)c1nn2cccnc2c1Cl | -2.1% | 24.5% | 3.4% | 5.5% | 6.6% | 1.9%
CCOC(=O)CSC1=NC(=O)/C(=C/c2ccc(Br)cc2)S1 | 15.1µM* | . | ? | -5.3% | -9.3% | .
CC(C)CCNC(=O)c1cccc(Nc2nc3ccccc3n3nnnc23)c1 | 0.2% | 1.7% | . | . | . | .
CCCn1c2ccccc2c2cnn(CC(=O)Nc3cc(OC)c(OC)c(OC)c3)c(=O)c21 | -17.0% | . | . | . | . | .
CC(C)(C)c1ccc(-c2cc(-c3ccccc3O)[nH]n2)cc1 | 0.757µM* | . | 0.58µM* | 0.316µM* | 0.282µM* | .
CCOC(=O)c1ccc(N/C=C/C(=O)c2ccccc2)cc1 | 6.01µM* | . | -5.9% | 11.0% | ? | -7.7%
Cc1cccc(C)c1NC(=O)Cn1c(=O)n(CCCS(=O)(=O)C2CCCCC2)c(=O)c2ccccc21 | -0.7% | 3.3% | . | . | . | .
Cc1ccccc1OCCCCn1c(CCNC(=O)C(C)(C)C)nc2ccccc21 | -8.2% | -24.7% | . | . | . | .
Cn1c(-c2nnn(-c3ccc(F)cc3)n2)cc2ccccc21 | 1.35µM* | . | 5.17µM* | ? | 3.98µM* | .
Cc1nc2nc(NCc3cccc(Cl)c3)[nH]n2c(=O)c1Cc1ccccc1 | ? | 9.7% | . | . | . | .
Nc1cccc(-c2cn3ccsc3n2)c1 | 21.3µM* | . | . | . | . | .
O=c1c2[nH]c3ccccc3c2ncn1C1CCCCC1 | ? | 1.6% | ? | 4.47µM* | ? | -2.7%
CCN(CC(=O)Nc1ccc(NC(C)=O)cc1)C(=O)c1ccc(N2CCC(C)CC2)c([N+](=O)[O-])c1 | 16.9µM* | . | 0.4% | -1.0% | -1.4% | .
CCc1nn(CC(=O)NCc2ccco2)c(=O)c2cc3cc(F)ccc3n12 | -2.0% | 8.8% | . | . | . | .
Cc1ccc2nc(-c3ccccn3)[nH]c2c1 | 1.35µM* | . | ? | ? | 0.355µM* | .
CCc1cccc(NC(=O)Cn2c(=O)n(CCC(=O)NCC3CCCO3)c(=O)c3cc(OC)c(OC)cc32)c1 (stereo not drawn) | 1.5% | ? | -5.7% | 2.5% | 7.3% | .
O=C(O)CC(NC(=O)c1sc2ccccc2c1Cl)c1ccc(OC2CCCC2)cc1 (stereo not drawn) | 15.1µM* | -27.5% | 2.5% | -2.0% | 8.5% | 1.9%
SMILES | FLuc modulator | SMN2 splice up | ELG1 genotoxic | NPC1 promoter act | Rab9 prom act | Luc counter
Cc1c(CCC(=O)N2CCC(C(=O)NCCCCCC(=O)O)CC2)c(=O)oc2cc3oc4c(c3cc12)CCCC4 | 13.5µM* | . | 9.5% | -3.1% | -39.1% | .
Cc1nc2ccc(-c3nc4ccc(N)cc4[nH]3)cc2[nH]1 | 4.78µM* | . | -2.9% | ? | ? | -17.7%
O=C(CSc1nnc(NC(=O)c2ccccc2F)s1)Nc1ccccc1F | 2.69µM* | 26.9% | ? | ? | 3.55µM* | -23.3%
COC(=O)c1ccccc1NC(=O)c1c(NC(=O)c2ccco2)sc2c1CCC(C(C)(C)C)C2 (stereo not drawn) | 0.9% | -6.0% | . | . | . | .
COc1ccc(C(=S)N2CCC(C(N)=O)CC2)cc1Br | -8.2% | 1.6% | 4.7% | -5.3% | -1.4% | 1.6%
Cc1ccc(Cl)cc1NC(=O)C1CCN(C(=O)c2cnn(-c3ccccc3)c2-n2cccc2)CC1 | 0.6% | -36.4% | . | . | . | .
COc1ccc(-c2cc(-c3ccccc3)nc3ncnn23)cc1 | -3.0% | -45.7% | -13.4% | -3.6% | -29.8% | -3.2%
O=C(Nc1cccc(C(F)(F)F)c1)c1cc(-c2ccco2)on1 | ? | . | 7.0% | 1.1% | 2.9% | .
COc1ccc(OC)c(-c2cc(C(=O)N3CCCc4ccccc43)no2)c1 | 1.9% | -7.0% | -7.4% | -4.0% | 10.2% | 5.0%
Cc1cc(C)cc(NC(=O)NC(C)C2CCCO2)c1 (stereo not drawn) | ? | . | -0.1% | -1.4% | -0.8% | 1.5%
O=C(Nc1ccccc1F)c1ccc(-c2cccc([N+](=O)[O-])c2)o1 | 13.5µM* | . | ? | ? | ? | .
COc1ccc(Nc2nc(-c3ccccc3)nc3ccccc23)c(OC)c1 | -18.9% | -12.4% | -6.1% | -12.0% | -4.5% | 1.1%
COc1ccc(Br)c(C(=O)Nc2cc3c(cc2N2CCCCC2)n(C)c(=O)c(=O)n3C)c1 | -0.4% | -3.6% | . | . | . | .
COc1ccc(C(=O)Nc2nnc(SCC(=O)NCc3ccco3)s2)c(OC)c1 | 0.675µM* | . | 0.517µM* | 0.282µM* | 0.316µM* | .
Fc1cccc(Cl)c1/C=C/c1cnc2ccccc2n1 | 0.135µM* | . | 0.517µM* | ? | 3.98µM* | .
CC1CCC2=C1C[C@H](C(C)(C)O)CC[C@@H]2C (stereo partly drawn) | . | -7.7% | . | . | . | 0.0%
O=C(Nc1ccc(OC(F)(F)F)cc1)c1nc2ccccc2nc1N1CCCCC1 | -5.4% | . | . | . | . | .
Cc1cc(C(F)(F)F)c(C#N)c(SCC(=O)Nc2nc3ccccc3s2)n1 | 1.2µM* | -87.9% | 0.231µM* | 1.26µM* | 0.398µM* | 2.4%
COc1ccc(C(=O)CN2Cc3ccccc3C2=N)cc1 | 10.7µM* | . | 2.59µM* | 3.98µM* | 2.51µM* | .
COc1ccc2[nH]c(=O)c3c(c2c1)OC(C)(C)C=C3 | 0.6% | 12.0% | -6.3% | 18.2% | -2.7% | -2.3%
O=C(N/N=C/c1ccccc1C(F)(F)F)c1ccc(O)cc1 | 10.7µM* | 27.8% | ? | ? | ? | 0.7%
Cc1cc(-c2n[nH]c(=S)n2/N=C/C(Cl)=C/c2ccccc2)n[nH]1 | -0.6% | ? | ? | 25.6% | ? | 1.8%
